Results as given in PubChem BioAssay AID1159580 (chemical genetic matrix, 2015).
Values joined by “and” are separate entries in the source; they are usually repeats but may differ in a detail not shown here. Equal entries are not always repeated. Out of some 5,500 compounds screened, about 2,000 (36%) were called active. Not shown: some 18% with an inconclusive outcome. Rule as the data show it: active = normalized growth mostly below about 0.91 (no sharp cut-off); inconclusive = no clear call, values can overlap the other calls; inactive = mostly above about 0.92. Some of the results follow.

Experiment: chemical genetic growth profiling, strain panel (AID 1159580);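 also: tested at 20 µM; growth read once vehicle control cultures reached saturation at 30 °C; 1 = growth at the plate median or of vehicle wells; lower values mean less growth of the strain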
Conditions: S. cerevisiae deletion strains, growth OD

Measured: normalized growth

Cc1cc(=O)n(-c2ccccc2)n1C
inactive: locus YAL013W, strain DEP1, active compounds read low 1.02 | locus YAL021C, strain ccr4, active compounds read low 0.962 | locus YAL026C, strain drs2, active compounds read low 1 | locus YAL030W, strain snc1, active compounds read low 1 | locus YBL061C, strain skt5, active compounds read low 0.992 | locus YBR009C, strain hhf1, active compounds read low 1.06 | locus YBR021W, strain FUR4, active compounds read low 1 | locus YBR023C, strain chs3, active compounds read low 0.987 | locus YBR171W, strain sec66, active compounds read low 0.987 | locus YBR229C, strain ROT2, active compounds read low 1.01 | locus YBR231C, strain swc5, active compounds read low 1.01 | locus YBR279W, strain paf1, active compounds read low 0.995 | locus YCL011C, strain gbp2, active compounds read low 0.995 | locus YCL016C, strain dcc1, active compounds read low 0.979 | locus YCL029C, strain bik1, active compounds read low 0.996 | locus YCL061C, strain MRC1, active compounds read low 0.981 | locus YCL069W, strain vba3, active compounds read low 0.997 | locus YCR088W, strain abp1, active compounds read low 0.991 | locus YDL005C, strain med2, active compounds read low 0.991 | locus YDL035C, strain GPR1, active compounds read low 1.04 | locus YDL040C, strain nat1, active compounds read low 0.991 | locus YDL074C, strain BRE1, active compounds read low 1.02 | locus YDL101C, strain DUN1, active compounds read low 0.999 | locus YDL185W, strain tfp1, active compounds read low 0.994 | locus YDL192W, strain arf1, active compounds read low 0.989 | locus YDR001C, strain nth1, active compounds read low 0.983 | locus YDR069C, strain doa4, active compounds read low 1.02 | locus YDR101C, strain arx1, active compounds read low 0.983 | locus YDR137W, strain rgp1, active compounds read low 0.978 | locus YDR159W, strain sac3, active compounds read low 1.01 | locus YDR162C, strain NBP2, active compounds read low 1.04 | locus YDR195W, strain ref2 0.998 | locus YDR297W, strain sur2, active compounds read low 0.99 | locus YDR318W, strain mcm21, active compounds read low 0.989 | locus YDR334W, strain swr1, active compounds read low 0.986 | locus YDR335W, strain msn5, active compounds read low 0.992 | locus YDR388W, active compounds read low 0.986 | locus YDR392W, strain spt3, active compounds read low 0.94 | locus YDR502C, strain sam2, active compounds read low 0.994 | locus YEL003W, strain gim4, active compounds read low 1 | locus YEL037C, strain rad23, active compounds read low 0.995 | locus YEL061C, strain CIN8 (second series), active compounds read low 0.99 | locus YEL061C, strain CIN8, active compounds read low 1 | locus YER015W, strain faa2, active compounds read low 0.985 | locus YER016W, strain bim1, active compounds read low 0.996 | locus YER110C, active compounds read low 0.987 | locus YER111C, strain swi4, active compounds read low 0.984 | locus YER155C, strain BEM2 (second series), active compounds read low 1.01 | locus YER155C, strain BEM2, active compounds read low 1 | locus YER167W, strain BCK2, active compounds read low 1.02 | locus YFR010W, strain ubp6, active compounds read low 1 | locus YGL078C, strain dbp3, active compounds read low 0.982 | locus YGL086W, strain mad1, active compounds read low 0.989 | locus YGL167C, strain pmr1, active compounds read low 0.996 | locus YGL173C, strain kem1, active compounds read low 0.992 | locus YGL227W, strain vid30, active compounds read low 0.993 | locus YGL240W, strain doc1, active compounds read low 1 | locus YGL248W, strain PDE1, active compounds read low 0.999 | locus YGL253W, strain hxk2, active compounds read low 0.975 | locus YGR078C, strain PAC10, active compounds read low 1 | locus YGR135W, strain pre9, active compounds read low 1 | locus YGR229C, strain SMI1, active compounds read low 1.04 | locus YGR252W, strain gcn5, active compounds read low 1 | locus YHR013C, strain ard1, active compounds read low 0.982 | locus YHR027C, strain rpn1, active compounds read low 1.02 | locus YHR030C, strain SLT2, active compounds read low 1.01 and 0.973 | locus YHR079C, strain IRE1 (second series), active compounds read low 0.984 | locus YHR079C, strain IRE1, active compounds read low 1.03 | locus YHR094C, strain hxt1, active compounds read low 0.986 | locus YHR129C, strain ARP1, active compounds read low 1.01 | locus YHR142W, strain chs7, active compounds read low 0.963 | locus YHR200W, strain rpn10, active compounds read low 1 | locus YIL066C, strain RNR3, active compounds read low 1.04 | locus YIL073C, strain SPO22, active compounds read low 1.03 | locus YIL125W, strain kgd1, active compounds read low 0.986 | locus YIR030C, strain dcg1, active compounds read low 0.987 | locus YJL095W, strain BCK1 (second series), active compounds read low 0.999 | locus YJL095W, strain BCK1, active compounds read low 1 and 1.01 | locus YJL115W, strain asf1, active compounds read low 0.994 | locus YJL129C, strain trk1, active compounds read low 0.978 | locus YJL134W, strain LCB3, active compounds read low 1.01 | locus YJL154C, strain vps35, active compounds read low 0.991 | locus YJL164C, strain tpk1, active compounds read low 1.02 | locus YJL166W, strain qcr8, active compounds read low 0.953 | locus YJL168C, strain set2, active compounds read low 0.983 | locus YJL187C, strain SWE1 (second series), active compounds read low 0.987 | locus YJL187C, strain SWE1, active compounds read low 0.996 | locus YJR043C, strain POL32, active compounds read low 1.04
